Experiment [1] can be described thus: Nuclear factor erythroid 2-related factor 2/antioxidant responsive element (Nrf2/ARE) small molecule agonists: qHTS cell viability counter screen in human keratinocytes (AID 1919968; active = well fitted curve in the direction sought with a large enough effect in the repeat runs; an effect the other way counts as inactive or inconclusive; also: nearly all actives have a fitted effect of over 55% in size; also: potency is read from the fitted curve at half-maximal effect). The gist of the method:
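Stably transfected HaCaT (KeratinoSens), 1,500/well. Test agents in DMSO were applied for 23 h, 37 C/5% CO2. CellTiter-Fluor was incubated 1 h before the fluorescence read.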
Background: qHTS replaces the single test concentration by a dilution series.

Experiment [2] is described as follows: Nuclear factor erythroid 2-related factor 2/antioxidant responsive element (Nrf2/ARE) small molecule agonists: luciferase reporter gene qHTS assay in human keratinocytes (AID 1919969). Also: nearly all actives have a fitted effect of over 35% in size. On the technique in general: Reporter assays use an easily measured gene product as a stand-in for the process of interest.
Experiment [3] deals with Gonadotropin-releasing hormone receptor (Homo sapiens) (UniProt P30968). The experiment can be described thus: Human gonadotropin-releasing hormone receptor (GnRHR) small molecule agonists, calcium flux assay in GnRHR-HEK293 cells (AID 1920063). Also: nearly all actives have a fitted effect of over 35% in size. An outline of the steps:
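Stable human GnRHR HEK293 line. 18 h plating, then calcium dye for 1 h at 37 C. Agonist-mode compound addition from DMSO stocks; fluorescence monitored 3 min.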
On the technique in general: Calcium flux is commonly read through the fluorescence of an indicator in the cells.

For experiment [4], the target named is KiSS-1 receptor (Homo sapiens) (UniProt Q969F8). Description: Human kisspeptin (KISS1R) small molecule agonists, calcium flux assay in KISS1R-HEK293 cells (AID 1920064; active = well fitted curve in the direction sought with a large enough effect in the repeat runs; an effect the other way counts as inactive or inconclusive). The gist of the method: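 After overnight (18 h) culture at 37 C/5% CO2, human KISS1R-HEK293 cells received calcium dye for 1 h, then test compound; emission at 540 nm (excitation 480 nm) was tracked for 3 min.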
Sequence of KiSS-1 receptor (Homo sapiens) (Q969F8 whole entry, looked up): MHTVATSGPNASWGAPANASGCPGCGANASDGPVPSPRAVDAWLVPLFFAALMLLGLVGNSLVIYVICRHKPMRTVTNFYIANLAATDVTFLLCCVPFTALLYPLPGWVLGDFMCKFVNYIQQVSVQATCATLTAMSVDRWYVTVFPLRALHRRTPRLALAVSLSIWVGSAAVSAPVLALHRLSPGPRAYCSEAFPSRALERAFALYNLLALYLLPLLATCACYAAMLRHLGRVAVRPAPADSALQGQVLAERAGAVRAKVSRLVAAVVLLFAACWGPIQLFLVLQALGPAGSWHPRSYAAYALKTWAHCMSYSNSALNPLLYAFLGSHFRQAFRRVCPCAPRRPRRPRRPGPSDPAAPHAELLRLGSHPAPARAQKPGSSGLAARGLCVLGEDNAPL

Experiment [5] can be described thus: G protein-coupled receptor (GPCR) small molecule agonists, calcium flux assay: HEK293 wild type cell line counter screen (AID 1920065). The gist of the method:
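Following 18 h incubation at 37 C/5% CO2, plates got calcium dye for 1 h; compounds, ATP or DMSO were then pinned in and fluorescence followed kinetically (480/540 nm).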

Experiment [6] is described as follows: p53 small molecule agonists, cell-based qHTS assay with human liver microsomes: qHTS cell viability counter screen (AID 1963579). Also: nearly all actives have a fitted effect of over 45% in size. An outline of the steps:
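Metabolically activated exposure: compounds, human liver microsomes and NADPH (0.5 mg/mL final apiece) were added to p53RE-bla cells seeded 5 h earlier, left 16 h at 37 C, and then assessed for viability by CellTiter-Glo luminescence.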

Experiment [7] in a line: p53 small molecule agonists, cell-based qHTS assay with rat liver microsomes: qHTS cell viability counter screen (AID 1963580). Also: nearly all actives have a fitted effect of over 45% in size. The gist of the method:
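Cytotoxicity counter screen: intracellular ATP measured by CellTiter-Glo luminescence in the same wells as the beta-lactamase reporter read, on HCT-116 p53RE-bla cells exposed 16 h at 37 C to compounds with rat liver microsomes and NADPH, each 0.5 mg/mL final.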

Experiment [8] deals with 5-hydroxytryptamine receptor 2A (Homo sapiens) (UniProt P28223). Description: 5-hydroxytryptamine receptor 2A (HTR2A) small molecule antagonists, cell-based qHTS assay (AID 1963586). Also: nearly all actives have a fitted effect of over 45% in size. An outline of the steps:
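CHO cells stably expressing human HTR2A were plated for 18 h at 37 C, then loaded with calcium dye for 1 h. Compounds were preincubated 5 min at room temperature before DOI (4 nM solution) was added. Kinetic fluorescence was read for 3 min.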

Experiment [9] has the same target. The experiment can be described thus: 5-hydroxytryptamine receptor 2A (HTR2A) small molecule agonists, cell-based qHTS assay (AID 1963587). Also: nearly all actives have a fitted effect of over 30% in size. The gist of the method:
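CHO cells stably expressing human HTR2A, plated 18 h, loaded with calcium dye 1 h at 37 C. Agonist mode: compounds added and intracellular calcium fluorescence recorded kinetically for 2 min at 1 sec intervals.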

Experiment [10] concerns the target Muscarinic acetylcholine receptor M1 (Homo sapiens) (UniProt P11229). The experiment can be described thus: Cholinergic receptor muscarinic 1 (CHRM1) small molecule antagonists, cell-based qHTS assay (AID 1963588). Also: nearly all actives have a fitted effect of over 40% in size. The gist of the method:
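Compounds were tested at 15 concentrations in three independent runs. Dye-loaded CHRM1-CHO cells were exposed 5 min at room temperature before stimulation by acetylcholine added at 50nM. Intracellular calcium was read kinetically on FDSS for 3 min.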

Experiment [11] shares this target. Description: Cholinergic receptor muscarinic 1 (CHRM1) small molecule agonists, cell-based qHTS assay (AID 1963589). Also: nearly all actives have a fitted effect of over 35% in size. The gist of the method: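 Kinetic fluorescence (1 s intervals) of calcium-sensitive dye in human M1 CHO cells after compound addition; cells pre-incubated 18 h at 37 C/5% CO2 and dye-loaded 1 h.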
Experiment [12] is described as follows: cAMP Responsive Elements (CRE) small molecule agonists, cell-based qHTS assay (AID 1963590). An outline of the steps: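 Test agents in DMSO were incubated 3 h at 37 C/5% CO2 with CRE-bla HEK 293T cells seeded 18 h earlier; LiveBLAzer B/G FRET substrate was added and read after 2 h at room temperature.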
Experiment [13] in a line: cAMP Responsive Elements (CRE) small molecule antagonists, cell-based qHTS assay (AID 1963591; active = well fitted inhibition curve with a large enough effect in the signal ratio in the repeat runs, not every such curve was filed as active; the % refers to the signal ratio). The gist of the method:
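Reporter line CRE-bla HEK 293T in dialyzed-FBS DMEM; cells preincubated 18 h, treated 3 h with compound plus NKH477 (0.25 uM final); LiveBLAzer FRET, 2 h RT.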

For experiment [14], the target named is Beta-2 adrenergic receptor (Homo sapiens) (UniProt P07550). The experiment can be described thus: Adrenergic beta2 receptor (ADRB2) small molecule antagonists, cell-based qHTS assay (AID 1963592). Also: series mostly up to about 92 µM; nearly all actives have a fitted effect of over 50% in size. An outline of the steps:
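Assay format: CHO-ADRB2 cells, 18-20hr seeding at 37C/5% CO2, then compound plus 1nM isoproterenol agonist mix for 0.5hr RT. Homogeneous time-resolved fluorescence cAMP detection after 1hr, expressed as 665/615 nm ratio.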

Experiment [15] has as its target D(2) dopamine receptor (Homo sapiens) (UniProt P14416). The experiment can be described thus: Dopamine D2 receptor (DRD2) small molecule agonists, cell-based qHTS assay (AID 1963594). Also: nearly all actives have a fitted effect of over 35% in size. An outline of the steps:
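HEK293 cells stably expressing human DRD2, pre-treated with PDE inhibitor Ro20-1724 (0.1 mM final) and compound 10 min at room temperature, then stimulated with NKH477 (200nM […]) for 30 min. cAMP read by HTRF (665/620 nm).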

The target is the same in experiment [16]. Description: Dopamine D2 receptor (DRD2) small molecule antagonists, cell-based qHTS assay (AID 1963595; active = well fitted inhibition curve with a large enough effect in the signal ratio in the repeat runs, with a control signal flat; the % refers to the signal ratio). An outline of the steps: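 Cells were plated and grown for 24 h at 37 °C. Ro20-1724 (0.1 mM final) went in first, then compound for 10 min. NKH477 (200 nM) with quinpirole (12 nM) followed for 30 min at RT, then HTRF detection reagents for 1 h.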
Experiment [17] has as its target Beta-2 adrenergic receptor (Homo sapiens) (UniProt P07550). Description: Adrenergic beta2 receptor (ADRB2) small molecule agonists, cell-based qHTS assay (AID 1963593).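 Also: CHO cells stably overexpressing human ADRB2.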 The gist of the method:
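CHO cells stably over-expressing ADRB2 were plated overnight at 37C, then dosed with compounds plus a stimulation mix containing 100uM IBMX and 25uM Ro-20-1724 for 0.5hr at room temperature. cAMP was measured by HTRF competition, 1hr.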

The nature of experiment [18]: p53 small molecule agonists, cell-based qHTS assay (AID 1963582; active = well fitted activation curve with a large enough effect in the signal ratio in the repeat runs, not every such curve was filed as active; the % refers to the signal ratio). The gist of the method: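 Measured: fluorescence from cleaved LiveBLAzer substrate. System: p53RE-bla cells, 16 h compound treatment at 37 C, 2 h substrate step at room temperature.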
Experiment [19] in a line: p53 small molecule agonists, cell-based qHTS assay: qHTS cell viability counter screen (AID 1963581). Also: nearly all actives have a fitted effect of over 45% in size. The gist of the method: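 qHTS counter screen: 16 h compound exposure at 37 C of p53RE-bla HCT-116 cells (4,000 per well, seeded 5 h prior), cell viability by ATP luminescence.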

Results filed as inconclusive are left out. Active and inactive are the calls of the source. Unless noted, calls follow the shape of the full dose curve.

Sequence of Gonadotropin-releasing hormone receptor (Homo sapiens) (P30968 whole entry, looked up): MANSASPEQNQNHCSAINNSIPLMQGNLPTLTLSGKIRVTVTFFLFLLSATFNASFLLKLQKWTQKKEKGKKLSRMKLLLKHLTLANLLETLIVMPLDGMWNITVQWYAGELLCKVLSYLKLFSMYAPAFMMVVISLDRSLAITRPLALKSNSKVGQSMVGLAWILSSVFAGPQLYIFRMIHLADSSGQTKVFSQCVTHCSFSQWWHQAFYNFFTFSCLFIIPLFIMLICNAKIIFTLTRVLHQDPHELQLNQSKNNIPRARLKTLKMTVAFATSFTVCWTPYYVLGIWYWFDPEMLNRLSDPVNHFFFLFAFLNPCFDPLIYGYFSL
Sequence of Muscarinic acetylcholine receptor M1 (Homo sapiens) (P11229 whole entry, looked up): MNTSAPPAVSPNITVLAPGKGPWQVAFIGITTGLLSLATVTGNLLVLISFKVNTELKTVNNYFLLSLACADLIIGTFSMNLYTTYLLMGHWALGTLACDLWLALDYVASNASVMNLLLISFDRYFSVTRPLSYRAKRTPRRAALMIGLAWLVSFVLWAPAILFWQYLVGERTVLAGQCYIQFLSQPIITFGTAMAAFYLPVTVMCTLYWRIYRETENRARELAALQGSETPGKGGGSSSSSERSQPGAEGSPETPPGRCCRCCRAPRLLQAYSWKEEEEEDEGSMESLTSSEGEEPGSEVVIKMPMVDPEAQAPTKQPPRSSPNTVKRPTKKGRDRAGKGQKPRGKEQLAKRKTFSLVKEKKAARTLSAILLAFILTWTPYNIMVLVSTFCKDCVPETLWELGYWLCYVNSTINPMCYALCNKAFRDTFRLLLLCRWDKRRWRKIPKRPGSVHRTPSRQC
Sequence of D(2) dopamine receptor (Homo sapiens) (P14416 whole entry, looked up): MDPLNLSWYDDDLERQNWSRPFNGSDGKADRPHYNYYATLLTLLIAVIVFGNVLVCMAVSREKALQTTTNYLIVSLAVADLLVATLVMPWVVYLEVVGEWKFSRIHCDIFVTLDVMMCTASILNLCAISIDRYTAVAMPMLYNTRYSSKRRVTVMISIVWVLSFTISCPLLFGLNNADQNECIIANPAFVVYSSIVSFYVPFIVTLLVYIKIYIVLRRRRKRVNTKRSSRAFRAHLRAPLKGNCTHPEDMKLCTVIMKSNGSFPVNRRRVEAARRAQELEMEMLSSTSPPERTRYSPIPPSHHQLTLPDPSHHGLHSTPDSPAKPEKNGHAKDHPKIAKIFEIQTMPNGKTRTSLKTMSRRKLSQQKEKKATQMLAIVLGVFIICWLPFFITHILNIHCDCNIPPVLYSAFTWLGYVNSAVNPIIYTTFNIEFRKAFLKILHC
Sequence of 5-hydroxytryptamine receptor 2A (Homo sapiens) (P28223 whole entry, looked up): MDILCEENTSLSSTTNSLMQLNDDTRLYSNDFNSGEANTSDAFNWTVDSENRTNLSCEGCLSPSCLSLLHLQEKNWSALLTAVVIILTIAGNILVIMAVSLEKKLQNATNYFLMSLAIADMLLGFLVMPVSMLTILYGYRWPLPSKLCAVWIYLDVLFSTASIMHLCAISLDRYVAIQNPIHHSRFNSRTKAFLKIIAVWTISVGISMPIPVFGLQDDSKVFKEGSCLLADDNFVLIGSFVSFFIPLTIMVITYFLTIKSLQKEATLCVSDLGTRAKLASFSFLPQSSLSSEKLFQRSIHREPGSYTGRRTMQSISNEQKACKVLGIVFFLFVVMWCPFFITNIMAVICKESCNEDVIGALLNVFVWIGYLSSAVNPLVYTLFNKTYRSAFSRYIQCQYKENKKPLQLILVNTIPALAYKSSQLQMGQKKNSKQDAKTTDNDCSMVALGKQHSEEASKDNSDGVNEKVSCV
Sequence of Beta-2 adrenergic receptor (Homo sapiens) (P07550 whole entry, looked up): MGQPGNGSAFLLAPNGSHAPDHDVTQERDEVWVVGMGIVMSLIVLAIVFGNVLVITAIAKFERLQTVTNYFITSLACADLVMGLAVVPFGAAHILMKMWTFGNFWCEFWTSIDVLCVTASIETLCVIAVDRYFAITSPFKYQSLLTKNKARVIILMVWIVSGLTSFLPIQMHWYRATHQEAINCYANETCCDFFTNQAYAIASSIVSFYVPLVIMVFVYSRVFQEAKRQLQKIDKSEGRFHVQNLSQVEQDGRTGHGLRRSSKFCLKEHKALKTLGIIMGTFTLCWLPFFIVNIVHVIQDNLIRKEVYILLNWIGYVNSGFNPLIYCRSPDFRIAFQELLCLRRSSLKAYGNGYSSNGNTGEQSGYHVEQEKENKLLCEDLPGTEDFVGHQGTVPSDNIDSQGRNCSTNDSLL

Turning to `O=C(Cl)c1cccc([N+](=O)[O-])c1`, the Potency entry in [1], in experiment [2], in experiment [3], in experiment [4], in experiment [5] and in [6] was “inactive” each time. Further, the Potency entry in [7], in experiment [8], in experiment [9], in experiment [10], in [11] and in experiment [12] was “inactive” throughout. Also, the Potency result in experiment [13], in experiment [14], in [15] and in experiment [16] was “inactive” in each case.

For the compound `COc1cc(NCc2ccc3nc(N)nc(N)c3c2C)cc(OC)c1OC`, the Potency result in experiment [1], in [2], in experiment [3], in experiment [4], in experiment [5] and in experiment [6] was “inactive” throughout. The Potency entry in [7], in experiment [8], in experiment [9], in [10], in experiment [11] and in experiment [14] was “inactive” each time. Further, the Potency result in experiment [17], in experiment [15] and in [16] was “inactive” in each case.

Consider `CC(=O)Oc1cccc2c1C(=O)c1c(OC(C)=O)cc(C(=O)O)cc1C2=O`, for which the Potency entry in [1], in [2], in experiment [3], in experiment [4], in experiment [5] and in experiment [6] was “inactive” throughout. The Potency result in experiment [7], in experiment [8], in experiment [9], in [10], in experiment [11] and in experiment [14] was “inactive” throughout. In [15], the Potency result is “inactive”.

`Cc1cc2nc(N)sc2cc1C`: the Potency result in experiment [1], in [2], in experiment [3], in experiment [4], in experiment [5] and in experiment [6] was “inactive” each time. Moreover, the Potency entry in experiment [7], in experiment [18], in [9], in experiment [10], in experiment [11] and in experiment [12] was “inactive” in each case. The Potency result in experiment [17], in [15] and in experiment [16] was “inactive” in each case.

In the case of `CC1(C)SC(C)(C)SC(C)(C)S1`, the Potency entry in [1], in experiment [2], in experiment [3], in experiment [4], in experiment [5] and in experiment [6] was “inactive” in each case. Also, the Potency result in experiment [7], in [8], in [9], in experiment [10], in experiment [11] and in experiment [12] was “inactive” throughout. In addition, the Potency entry in experiment [13], in experiment [17], in experiment [15] and in [16] was “inactive” throughout.

For the compound `CC1(C)O[C@@H]2C[C@H]3[C@@H]4C[C@H](F)C5=CC(=O)C=C[C@]5(C)[C@H]4[C@@H](O)C[C@]3(C)[C@]2(C(=O)CO)O1`, the Potency result in experiment [1], in [2], in experiment [3], in [4], in experiment [5] and in experiment [6] was “inactive” each time. Moreover, the Potency entry in [7], in experiment [19], in [14], in experiment [17], in experiment [15] and in experiment [16] was “inactive” in each case.

As to `C[C@H](CCC(=O)O)[C@H]1CC[C@H]2[C@@H]3C(=O)C[C@@H]4CC(=O)CC[C@]4(C)[C@H]3CC(=O)[C@]12C`, the Potency entry in experiment [1], in experiment [2], in experiment [3], in experiment [4], in [5] and in [6] was “inactive” in each case. Moreover, the Potency entry in experiment [7], in experiment [8], in experiment [9], in [10], in experiment [11] and in experiment [14] was “inactive” each time. In addition, the Potency entry in experiment [17] and in experiment [16] was “inactive” throughout.

Regarding `CCCCCCOC(=O)CC(CC(=O)OCCCCCC)(OC(=O)CCC)C(=O)OCCCCCC`, the Potency result in [1], in experiment [2], in experiment [3], in experiment [4], in [5] and in experiment [6] was “inactive” each time. Besides, the Potency entry in experiment [7], in [8], in [9], in experiment [10], in experiment [11] and in experiment [12] was “inactive” in each case. The Potency entry in [13], in experiment [14], in experiment [17] and in [16] was “inactive” each time.

Take `CN(Cc1ccc(C(C)(C)C)cc1)Cc1cccc2ccccc12`: in experiment [1], the Potency was 11.9 µM (active). The Potency result in experiment [2], in [3], in experiment [4], in [5], in [6] and in [7] was “inactive” each time. Moreover, the Potency entry in [19], in experiment [13], in experiment [14], in experiment [17] and in experiment [15] was “inactive” throughout.

With `Cc1ccc(C(=O)C(C)CN2CCCCC2)cc1` (stereo not given), the Potency entry in [1], in experiment [2], in experiment [3], in experiment [4], in experiment [5] and in experiment [6] was “inactive” each time. The Potency result in experiment [7], in experiment [18], in [13], in experiment [14] and in [15] was “inactive” in each case.
